# Assay results: PubChem BioAssay (NCI)
# The panel holds about 83,000 compounds, 20% with a hit somewhere; the sample as a whole holds those more often.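 Step 1: grow cells in 96-well plates. Step 2: add test compound at a single concentration. Step 3: incubate 48 h. Step 4: record percent growth.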 Active and inactive are the calls of the source. How the source made its calls: active means growth percent below 10; inactive means the rest.
# System: HL-60(TB) leukemia
# Experiment: NCI-60 one-dose screen, 48 h (100 = growth as untreated, 0 = no growth, -100 = all killed)
# Conditions: 10 µM unless noted
row,Structure (SMILES),growth
1,Cc1ccc2oc3nc(C)c(C(=O)NCc4ccccc4)cc3c(=O)c2c1,73.4% (inactive)
2,Nc1cc2ccncc2c2ccccc12,90% (inactive)
3,COc1ccc(/C=C/C(=O)c2ccc(NC(=O)CN3CCN(c4cc5c(cc4F)c(=O)c(C(=O)O)cn5C4CC4)CC3)cc2)cc1,123% (inactive)
4,COc1cc(/C=C2\C(=O)Nc3ccc(N(C)C)cc32)cc(OC)c1OC,27.5% (inactive)
5,O=C1c2nsnc2C(=O)c2c(F)c(F)c(F)c(F)c21,-41.9% (active)
6,CN(C)CC(CN(C)C)C(O)c1ccccc1 (stereo not given),99.8% (inactive)
7,CCCCCCCCn1ccc2cc(NC(=O)Cn3cc(CN4CCN(CC)CC4)nn3)ccc21,63.9% (inactive)
8,COc1cc(NS(=O)(=O)c2ccc(-c3cnc(C4CC4)o3)cc2)ccc1F,1.92% (active)
9,COc1ccc(N(C)c2nc(Cl)nc3ccn(C)c23)cc1,-35.3% (active)
10,CCOC(=O)C1C(=O)C(=O)N(C(C)C)C1C(=O)OCC (stereo not given),123% (inactive)
11,c1ccc2[nH]c(-c3ccc(-c4nccc5c4[nH]c4ccccc45)cc3)nc2c1,-42.1% (active)
12,COc1ccc(/C=N\Nc2nc(SCC(C)C)nc(-c3ccc(OC)cc3)c2C#N)cc1,35.8% (inactive)
13,O=C1c2ccccc2C2N1CCC1CCc3ccccc3N12 (stereo not given),104% (inactive)
14,COc1ccc2c(c1)nc(NNC(=O)c1cnccn1)c1cccn12,-6.85% (active)
15,COc1ccc(-c2nc(-c3nc4ccc(OC)cc4[nH]3)c3ccccn23)cc1,52.1% (inactive)
16,CN(C)CCNC(=O)c1cc2c3cc(Cl)ccc3[nH]c2c2ncccc12,-64.8% (active)
17,COc1ccc(C(=O)c2ccccc2CN2C(=O)c3ccccc3C2=O)cc1,103% (inactive)
18,N=C(N)c1ccc(-c2ccc(-c3ccc(Cl)cc3)o2)nc1,110% (inactive)
19,COc1cccc(N2CCN(c3ncnc4cc[nH]c34)CC2)c1,71.3% (inactive)
20,O=[N+]([O-])c1ccc(/C(=C/c2ccccc2)[n+]2ccccc2)cc1,110% (inactive)

row,Structure (SMILES),growth
1,COc1ccc(/C=C/c2nc(N3CCOCC3)c3nc(Cl)c(Cl)cc3n2)cc1OC,91.9% (inactive)
2,Cc1ccc(N(CSc2ccc(Cl)cc2)CSc2ccc(Cl)cc2)cc1,-46.7% (active)
3,COc1ccc(C(c2cc(OC)c(OC)c(OC)c2)N2CCCC2)cc1 (stereo not given),35.5% (inactive)
4,COc1ccc(-c2cnoc2-c2cc(OC)c3c(c2)OCCO3)cc1,-27.4% (active)
5,CCN(CC)CCO/N=C1\CC(c2ccc(OC)c(OC)c2)Oc2ccccc21 (stereo not given),78.4% (inactive)
6,COC(=O)[C@@]12OC[C@]34[C@H]([C@@H](O)[C@@H]1O)[C@@]1(C)[C@H](O)C(=O)C=C(C)[C@@H]1C[C@H]3OC(=O)C(OC(C)=O)[C@@H]24 (stereo not given in full),-59% (active)
7,Cc1nc(Nc2cccnc2)sc1C(=O)/C=C/c1ccc(F)cc1,12.6% (inactive)
8,Cn1cc(-c2csc(-c3cn(C)c4ncccc34)n2)c2cc(F)cnc21,86.4% (inactive)
9,CNC1=C([N+](=O)[O-])C(c2ccc(OC)cc2)C(C#N)=C(c2cccs2)O1 (stereo not given),99.5% (inactive)
10,CCN1C(=O)N(CC)C2Nn3c(s/c(=C4\C(=O)N(CC(C)C)c5ccccc54)c3=O)=NC21 (stereo not given),18.9% (inactive)
11,CN(C)c1ccc(/C=N/NC(=O)c2ccccc2Nc2cccc(C(F)(F)F)c2)cc1,92.1% (inactive)
12,Oc1c(CN2CCCC2)cc(CSCc2ccccc2)c2cccnc12,-23.7% (active)
13,COc1ccc(/C=C/C(=O)c2ccc(-n3cc(CN4CCN(c5cc6c(cc5F)c(=O)c(C(=O)O)cn6C5CC5)CC4)nn3)cc2)cc1OC,45.1% (inactive)
14,CCCCCCCCCCCC[n+]1ccccc1 (tested in a mixture with another compound),-77.6% (active)
15,Cn1ncc2c(Sc3ccc(Cl)cc3)ncnc21,81.4% (inactive)
16,Clc1ncccc1Nc1ccc2nnc(-c3ccncc3)n2n1,89.5% (inactive)
17,Nc1ccc2c(c1)/C(=N/O)c1cc([N+](=O)[O-])ccc1-2,64.1% (inactive)
18,CC(C)(O)c1cn(CCCCN2C(=O)C(=O)c3ccccc32)nn1,97.8% (inactive)
19,Nc1ccccc1-c1ccc([N+](=O)[O-])cc1,14.2% (inactive)
20,CC1=CC(=O)C(C(C)C)=CC1=Nc1cc(Br)c(O)c(Br)c1,-9.85% (active)
